PubChem BioAssay AID449762 (Southern Research Specialized Biocontainment Screening …, 2010)
About 1,900 (0.58%) of roughly 330,000 compounds were called active. Another 4% or so got no clear call; they are omitted. Rule as the data show it: inconclusive = inhibition above about 70% without an active follow-up result; inactive = below that. These entries were drawn from the full list. Measured potencies and affinities stand elsewhere.

Test: M. tuberculosis growth inhibition, HTS (AID 449762);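 also: bacterial growth assessed after seven days of incubation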
Settings: M. tuberculosis H37Rv growth inhibition, 7H9 media; at 25 µM; hits give high values

| SMILES | inhibition |
| --- | --- |
| COc1cccc2cc(C(=O)Nc3ccc(S(=O)(=O)NCC4CCCO4)cc3)c(=O)oc12 (centres undefined) | 1.32% (inactive) |
| Cc1ccccc1C(=O)/C(C#N)=N/Nc1c(C)n(C)n(-c2ccccc2)c1=O | -1.13% (inactive) |
| O=C(/C=C/c1c(F)cccc1Cl)Nc1ccncc1 | 9.18% (inactive) |
| O=C(Nc1ccc(OC(F)(F)F)cc1)c1ccc2nccnc2c1 | 66.2% (inactive) |
| O=C(Nc1ccc(OC(F)(F)F)cc1)c1ccc2nc[nH]c2c1 | 41.2% (inactive) |
| S=C(NCCC(c1ccccc1)c1ccccc1)Nc1ccc(Cl)cc1 | 1.85% (inactive) |
| O=c1cc(N2CCOCC2)cnn1-c1ccccc1 | 14.3% (inactive) |
| O=S(=O)(Nc1ccccc1)c1ccc(S(=O)(=O)N2CCCC2)cc1 | -1.05% (inactive) |
| O=[N+]([O-])c1cc(-c2ncccn2)cs1 | 0.84% (inactive) |
| Nc1ncc([N+](=O)[O-])s1 | -0.165% (inactive) |
| CCn1nnc(-c2ccccc2NS(=O)(=O)c2ccc(S(=O)(=O)N(C)C3CCCCC3)cc2)n1 | 2.36% (inactive) |
| N#Cc1ccccc1COC(=O)CCC(=O)c1cccs1 | 5.44% (inactive) |
| c1ccc2c(CNc3ccc(CNc4ncn[nH]4)cc3)cccc2c1 | 1.09% (inactive) |
| C/C(=N\NC(=O)c1c[nH]c2ccccc12)c1ccco1 | 19.6% (inactive) |
| C/C(=N/NC(=O)c1ccccn1)c1ccncc1 | 39.2% (inactive) |
| COc1ccc(CN2CCC(Oc3ccc(C(=O)NCc4ccccn4)cc3)CC2)c(F)c1 | -12.3% (inactive) |
| CCOc1ccc(NC(=O)NC2CCCc3ccccc32)cc1 (centres undefined) | -11.3% (inactive) |
| Cc1cc2c(N)cccc2nn1 | -2.97% (inactive) |
| Cc1cnnc2ccc3c(no[n+]3[O-])c12 | 0.29% (inactive) |
| Cc1ccc(-n2c(CSc3nc(C)cc(C)n3)n[nH]c2=S)cc1 | -6.43% (inactive) |
| N#Cc1c(N)nc2c(c1-c1ccc(Br)s1)CCCC2 | 0.77% (inactive) |
| Cc1ccc(C)c(NC(=O)CN(C)C(=O)[C@@H](NC(N)=O)C(C)C)c1 | 1.17% (inactive) |
| OCC1OC(n2cnc3c(NC4CCCC4)ncnc32)C(O)C1O (centres undefined) | -0.62% (inactive) |
| OC[C@H]1O[C@@H](n2cnc3c(NC4CCCC4)ncnc32)[C@H](O)[C@@H]1O | -4.16% (inactive) |

| SMILES | inhibition |
| --- | --- |
| COc1cc(/C=C\C(=O)NCc2ccc3[nH]c(C)cc3c2)cc(OC)c1OC | -3.67% (inactive) |
| O=C(Cn1cnc2c(nnn2-c2ccccc2)c1=O)N1CCC(Cc2ccccc2)CC1 | -6.42% (inactive) |
| COc1ccc(-n2nnc3c(=O)n(CC(=O)N4CCC(Cc5ccccc5)CC4)cnc32)cc1 | -2.79% (inactive) |
| CCc1ccc(C(=O)COC(=O)C(CCSC)NC(=O)C23CC4CC(CC(C4)C2)C3)cc1 (centres undefined) | 1.72% (inactive) |
| CCCCNC(=S)N(C)/N=C/c1ccccc1F | 7.41% (inactive) |
| CCCCNC(=S)N(C)/N=C/c1c(F)cccc1F | -1.55% (inactive) |
| FC(F)(F)c1cc(CCN2C(=S)NC[C@@H]2CC2CCCCC2)cc(C(F)(F)F)c1 | -2.31% (inactive) |
| CCCC[C@@H]1CN=C(N)N1CCc1cc(C(F)(F)F)cc(C(F)(F)F)c1 | 4.85% (inactive) |
| COc1ccccc1CC(=O)NC1CCCCCC1 | -3.92% (inactive) |
| CC1CCCCC1NC(=O)Cn1c(CN2CCCCC2)nc2ccccc2c1=O (centres undefined) | 5.05% (inactive) |
| COc1ccc(N2C(=O)CC(NNC(=O)c3cc(C)oc3C)C2=O)cc1 (centres undefined) | -4.63% (inactive) |
| NC1=CC(=O)c2cccc3cccc1c23 | -0.47% (inactive) |
| O=C1C(=O)c2cccc3cccc1c23 | 3.34% (inactive) |
| COc1cc2c(cc1NC(=O)COC(=O)CNS(=O)(=O)c1ccc(C)cc1)oc1ccccc12 | 20.6% (inactive) |
| Cc1ccc(C)c(NC(=O)CCNS(=O)(=O)c2ccc3[nH]c(=O)oc3c2)c1 | -1.71% (inactive) |
| CC1(c2ccc(OC(F)F)cc2)NC(=O)N(CC(=O)Nc2ccc3c(c2)OCO3)C1=O (centres undefined) | 1.98% (inactive) |
| CC1(c2ccc(Cl)cc2)NC(=O)N(CC(=O)c2ccc3c(c2)OCO3)C1=O (centres undefined) | -11.1% (inactive) |
| CCN(CC(=O)Nc1ccccc1C(=O)OC)S(=O)(=O)c1ccccc1 | -8.58% (inactive) |
| Cc1nc(-c2nnc(SCC(=O)Nc3cc(Cl)cc(Cl)c3)n2C)cs1 | -8.27% (inactive) |
| CC1CCCCN1C(=O)C1CCN(S(=O)(=O)c2ccc(-n3cnnn3)cc2)CC1 (centres undefined) | -3.02% (inactive) |
| COc1ccc(OC)c2[nH]c(=O)c(CCNC(=O)c3ccc(Br)o3)cc12 | -4.84% (inactive) |
| Cc1cc(=O)oc2cc(OCC(=O)N3CCN(C(=O)C4COc5ccccc5O4)CC3)c(Cl)cc12 (centres undefined) | 68.3% (inactive) |
| Cc1cc(=O)oc2cc(OCC(=O)N3CCN(C(=O)C4COc5ccccc5O4)CC3)ccc12 (centres undefined) | 5.34% (inactive) |
| O=C(NCCN1CCOCC1)C1CCCN(S(=O)(=O)c2ccc(F)cc2)C1 (centres undefined) | -1.03% (inactive) |

| SMILES | inhibition |
| --- | --- |
| NNC(=O)C1=NOC(CNc2ncc(C(F)(F)F)cc2Cl)C1 (centres undefined) | -0.88% (inactive) |
| CC(=O)C1=NOC(CNc2ncc(C(F)(F)F)cc2Cl)C1 (centres undefined) | -4.07% (inactive) |
| O=c1c2nncn2c2cc(C(F)(F)F)ccc2n1CCNc1ncc(C(F)(F)F)cc1Cl | -1.6% (inactive) |
| O=c1[nH]c2cc(Cl)ccc2n(CCNc2ncc(C(F)(F)F)cc2Cl)c1=O | -0.44% (inactive) |
| Cc1nnc(SCc2c(Cl)cccc2Cl)s1 | 7.37% (inactive) |
| O=C(C1CCCN(c2ncnc3c2nc2n3CCCCC2)C1)N1CCN(c2ccc(F)cc2)CC1 (centres undefined) | 23.2% (inactive) |
| O=C(C1CCCN(c2ncnc3c2nc2n3CCCCC2)C1)N1CCN(c2ccccc2)CC1 (centres undefined) | 6.98% (inactive) |
| COc1cc2c(cc1NC(=O)Cc1ccc(C)cc1)oc1ccccc12 | -1.99% (inactive) |
| CCOc1ccccc1/C=C(/NC(=O)c1ccccc1)C(=O)N1CCCCC1 | 4.77% (inactive) |
| CCOP(=O)(OCC)C(NC(=O)c1ccccc1)=C(Cl)Cl | -0.5% (inactive) |
| COc1ccc(/C(C)=N/N2CCCCC2)c(O)c1 | 0.48% (inactive) |
| Cc1nn(Cc2ccc(Cl)cc2Cl)c(C)c1NC(=O)Cn1nc([N+](=O)[O-])c(Cl)c1C | 5.47% (inactive) |
| S=C(NCc1ccc2c(c1)OCO2)NCc1ccc2c(c1)OCO2 | 2.49% (inactive) |
| S=C(NCc1ccccc1)NCc1ccc2c(c1)OCO2 | 13% (inactive) |
| CN1/C(=C\C(=O)COC(=O)c2ccc(O)c(O)c2)C(C)(C)c2ccccc21 | 25% (inactive) |
| Oc1ccc(CCNc2c3ccccc3nc3ccccc23)cc1O | -2.38% (inactive) |
| O=C(Nc1ccc2c(c1)OCO2)c1c(F)c(F)c(F)c(F)c1F | 2.74% (inactive) |
| Cc1sc2ncnc(N3CCCCC3)c2c1C | 5.45% (inactive) |
| Cc1ccc(OCC(=O)NNC(=O)C2CCN(c3ncnc4sc(C)c(C)c34)CC2)cc1 | 42% (inactive) |
| CSc1ccccc1NC(=O)CN1c2ccccc2CC1C (centres undefined) | 7.66% (inactive) |
| CCOC(=O)Cc1csc(NC(=O)COc2ccccc2OCC)n1 | -11.5% (inactive) |
| CCOC(=O)Cc1csc(NC(=O)CCSc2ccccc2)n1 | 5.94% (inactive) |
| COC(=O)c1ccc(CSc2ncnc3c2sc2nc(N4CCOCC4)c4c(c23)CCCC4)o1 | -0.71% (inactive) |
| COC(=O)CSc1ncnc2c1sc1nc(N3CCOCC3)c3c(c12)CCCC3 | -2.32% (inactive) |

| SMILES | inhibition |
| --- | --- |
| O=c1cnnc(Nc2ccc(Nc3ccccc3)cc2)[nH]1 | 14% (inactive) |
| CC(C)c1ccc(NC(=O)CCS(=O)(=O)c2cccc3nonc23)cc1 | 6.08% (inactive) |
| O=C(C1CCC1)N1CCN(S(=O)(=O)c2ccc(F)cc2)CC1 | -11% (inactive) |
| CCOc1ccc(/C=C2/C(=N)N3OC(C)=CC3=NC2=O)cc1OC | 2.41% (inactive) |
| CN(CCO)c1cc(N2CCCCC2)c2nonc2c1[N+](=O)[O-] | -7.07% (inactive) |
| CN(CCO)c1cc(N2CCC3(CC2)OCCO3)c2nonc2c1[N+](=O)[O-] | -10.9% (inactive) |
| Cc1cc(C)cc(NC(=O)CCn2c(=S)[nH]c3ccccc3c2=O)c1 | 3.81% (inactive) |
| Cc1cccc(OCCCCNCc2ccccc2)c1 | 0.71% (inactive) |
| Clc1ccc(Cl)c(OCCCCNCc2ccccc2)c1 | 6.87% (inactive) |
| COc1ccc(Br)cc1/C=C/c1ccc2cccc(O)c2n1 | 69.8% (inactive) |
| COc1cc(Br)c(/C=C/c2ccc3cccc(O)c3n2)cc1OC | 15.4% (inactive) |
| On1c(-c2ccc(Cl)cc2)nc2ccccc21 | 67.2% (inactive) |
| COc1cc(CNn2nnnc2N)cc(Br)c1OCc1c(Cl)cccc1Cl | 0.85% (inactive) |
| Cc1ccc(N2CCN(S(=O)(=O)N3CCCCC3)CC2)cc1C | -2.98% (inactive) |
| CCOC(=O)C1=C(C)NC(SCC(N)=O)=C(C#N)C1c1cccs1 (centres undefined) | -3.02% (inactive) |
| CCOC(=O)C1=C(C)NC(SCC(=O)Nc2cc(C)on2)=C(C#N)C1c1cccs1 (centres undefined) | -1.09% (inactive) |
| O=C(COC(=O)c1cc(=O)[nH]c2ccccc12)NC(=O)c1ccccc1 | -1.53% (inactive) |
| COc1ccc(Nc2nc(CC(C)=O)ns2)cc1OC | -2.22% (inactive) |
| O=C1CN(C(=O)CN2C(=O)NC(c3ccccc3)(c3ccccc3)C2=O)c2ccccc2N1 | -4.74% (inactive) |
| CC(=O)N1CCN(C(=O)c2ccc(-c3cccc(C(F)(F)F)c3)o2)CC1 | -1.68% (inactive) |
| O=C(c1ccc(-c2cccc(C(F)(F)F)c2)o1)N1CCCCCCC1 | 4.53% (inactive) |
| CCCCS(=O)(=O)N1CCC(C(=O)Oc2ccccc2OC)CC1 | 28.5% (inactive) |
